± gives the standard deviation of the averaged measurements. Over roughly 33,000 sequences, “E-score (dimensionless, -0.5 to 0.5)” has its median near -0.049; the highest 2% begin near 0.37. The entries come from a sample that favours the highest values as a whole.

These results are taken from the supplement of paper PMC4166925.

In this test the test system is T1, PmTbr T-box DNA-binding domain (GST fusion).
T1 sequence: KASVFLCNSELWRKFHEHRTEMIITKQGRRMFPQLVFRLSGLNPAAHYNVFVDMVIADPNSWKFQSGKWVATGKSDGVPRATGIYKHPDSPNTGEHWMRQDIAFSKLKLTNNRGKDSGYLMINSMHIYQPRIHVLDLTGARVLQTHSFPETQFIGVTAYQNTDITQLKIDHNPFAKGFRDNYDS
Description: PBM E-score of 8-mer (E-score (dimensionless, -0.5 to 0.5)); Tbr is Tbrain of the sea star Patiria miniata (Pm) or the sea urchin Strongylocentrotus purpuratus (Sp); higher = stronger binding preference. Conditions: the construct has about 5 more residues each side. In outline: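 Universal Agilent oligonucleotide arrays, made double-stranded by primer extension, were incubated with 200 nM GST-fused Tbr T-box DNA-binding domain in PBS (pH 7.5). The protein was expressed in BL21 E. coli at 20 °C and purified by glutathione affinity chromatography. After scanning and quantification, the Universal PBM Analysis Suite assigned an enrichment E-score to each ungapped 8-mer, averaged over duplicate arrays.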
Regarding AGCAGGTA, the “PBM E-score of 8-mer” value amounted to -0.0669 ± 0.01.
GCGCGAAA: the “PBM E-score of 8-mer” value was determined as 0.4397 ± 0.0003.
The result for AGTTAACA reads 0.334 ± 0.013.
The result for AATTCGCG reads 0.303 ± 0.035; that for CTACAGAA, 0.0244 ± 0.029; that for CCGGTGAG, 0.0229 ± 0.12.
On to CGTGTTAA, for which the “PBM E-score of 8-mer” value turned out to be 0.409 ± 0.029.
The result for CTTACCTA reads -0.153 ± 0.059; that for GCGCGTGA, 0.322 ± 0.0044.
The result for CCTAACAC reads 0.4369 ± 0.0041; that for TGCAGGAA, -0.153 ± 0.036; that for AGTTGTCA, 0.4064 ± 0.0017.
The result for ATCATAGC reads 0.0043 ± 0.09; that for ACACTCTG, 0.2899 ± 0.00065; that for ACTACGTA, -0.156 ± 0.012.
For the sequence CCTTCGGA, the “PBM E-score of 8-mer” value was found to be -0.0659 ± 0.042.
Consider AAAACATT, for which the “PBM E-score of 8-mer” value is -0.0945 ± 0.013.
The result for AGTCAATG reads -0.195 ± 0.041; that for CGTTAACG, 0.266 ± 0.015; that for AAGGACTT, -0.228 ± 0.067.
Then ACCACCAT, with 0.1243 ± 0.0012.
Then CTGTCACC, with 0.428 ± 0.013.
Regarding ATTCACAG, the “PBM E-score of 8-mer” value amounted to 0.355 ± 0.0076.
With CGATGTCA, the “PBM E-score of 8-mer” value is 0.0984 ± 0.03.
In the case of AGTGTCAT, the “PBM E-score of 8-mer” value was found to be 0.387 ± 0.0042.
Then CCCGAGGG, with -0.251 ± 0.11; and CACCAGTA, with 0.132 ± 0.018; and CGAGAACA, with 0.2 ± 0.0064.
Then AGACACCG, with 0.185 ± 0.012.
The result for CGACACCC reads 0.439 ± 0.022.
Turning to ATTTCGCC, the “PBM E-score of 8-mer” value worked out at -0.0762 ± 0.14.
For the sequence CCATATAC, the “PBM E-score of 8-mer” value stood at -0.00383 ± 0.065.
Then CTTCTCGC, with 0.229 ± 0.027; and GTTGCGAA, with 0.389 ± 0.015.
The result for AATCGCAT reads 0.0479 ± 0.038; that for GTCTACGA, -0.127 ± 0.013.
The result for ATGTGTTG reads 0.398 ± 0.008.
As for AGTGCTTC, the “PBM E-score of 8-mer” value was -0.15 ± 0.097.
The result for GTCGTTCA reads 0.19 ± 0.052; that for TCTTGTCA, 0.207 ± 0.023.
Then ATTGTGAG, with 0.2213 ± 0.00029; and AGTGACCA, with 0.0489 ± 0.11.
The result for CCCACACG reads 0.0862 ± 0.0074; that for GCTGCGAC, 0.137 ± 0.0089; that for AGTGTCGA, 0.4188 ± 0.0041.
CACACTTA: the “PBM E-score of 8-mer” value is 0.4445 ± 0.0038.
Then ATGGTGGC, with 0.271 ± 0.056.
The result for ACACACAT reads 0.288 ± 0.013; that for AAAGGCAC, -0.0325 ± 0.013; that for TATTGGGA, -0.222 ± 0.0037.
Turning to ATTAGGGG, the “PBM E-score of 8-mer” value was -0.208 ± 0.071.
The result for ACACATTC reads 0.387 ± 0.016.
Then AAGTGAGA, with 0.429 ± 0.0088.
On to CTTAGCAC, for which the “PBM E-score of 8-mer” value was 0.4 ± 0.0047.
As for ACACGTTA, the “PBM E-score of 8-mer” value stood at 0.3709 ± 0.0015.
For the sequence TTGAGCAA, the “PBM E-score of 8-mer” value came to -0.0163 ± 0.022.
The result for AGACCTTC reads -0.269 ± 0.022; that for CCTGTCAC, 0.3665 ± 0.0036.
The result for GATACAGC reads -0.197 ± 0.018.
The result for GGGGGTTA reads -0.158 ± 0.1.
CCTCGATC: the “PBM E-score of 8-mer” value was found to be 0.0184 ± 0.014.
The result for AAGTGACC reads 0.185 ± 0.041.
The result for GCCACCAC reads 0.122 ± 0.08; that for ATTAGCAA, 0.12 ± 0.092; that for AGGAGAAA, -0.109 ± 0.19.
The result for CATTGGGG reads -0.0156 ± 0.035.
Regarding AGTTGTGA, the “PBM E-score of 8-mer” value is 0.387 ± 0.017.
The result for GAGGTGGA reads 0.0566 ± 0.0027; that for CACCACAG, 0.131 ± 0.004.
Then CCGAGGGA, with -0.236 ± 0.0027.
The result for ATCACGCC reads 0.372 ± 0.017.
As to CGTGTAGA, the “PBM E-score of 8-mer” value was 0.0938 ± 0.0091.
Then AACCTAGC, with 0.088 ± 0.041.
Then GATCGCGC, with 0.289 ± 0.018.
In the case of CAGCCCTG, the “PBM E-score of 8-mer” value was -0.294 ± 0.015.
The result for ACACCTGC reads 0.461 ± 0.017; that for CCCACCAA, -0.112 ± 0.048; that for CAATAGTG, 0.127 ± 0.061.
The result for GCATTGCA reads -0.0859 ± 0.03; that for CAGACCTG, -0.0919 ± 0.036.
Then AATATAAA, with -0.136 ± 0.075; and ATCACTAG, with 0.0709 ± 0.015; and ATGGTGCG, with 0.187 ± 0.036.
Take TACTAGTA: the “PBM E-score of 8-mer” value amounted to -0.163 ± 0.035.
Then GTGACAAC, with 0.4452 ± 0.0036; and ACCTTTAT, with 0.0337 ± 0.024.
Then CACCTAAC, with 0.408 ± 0.028.
Then ATCACGAG, with 0.167 ± 0.054; and AGATGCTG, with -0.149 ± 0.035.
